Compounds with a hit are over-represented: about 3.5% of the library has one in this group of screens.
mHTT-CaM PPI inh – mutant huntingtin-calmodulin interaction inhibitors – biochemical, AlphaScreen, primary screen; P42858; AlphaScreen His-mHTT/GST-CaM binding, luminescence; inhibition, % at 15 µM; 3.6% of 190,000 active; AID 1671202, 2021;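 further: 0% = both proteins with DMSO and 100% = one protein alone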
Pf apPOL inh – Pf-apPOL inhibitors, biochemical, fluorescence | inhibition, % at 10 µM | 0.25% of 210,000 active | Recombinant Pf-apPOL, molecular beacon fluorescence, 1.5 h
Active calls of the source: *. No stated cut-off is given here; in the data, active means inhibition above about 50%; inactive means the rest.

What do the screens show for `O=C(Nc1ncn[nH]1)C1CCC1`?
mHTT-CaM PPI inh: 15; Pf apPOL inh: -1

How did O=C1c2ccccc2C(=O)c2c(NC3CCCCC3)ccc(NC3CCCCC3)c21 do in these assays?
Pf apPOL inh: -2

How did O=c1oc2cc3occ(-c4ccc(Cl)cc4)c3cc2c2c1CCC2 do in these assays?
mHTT-CaM PPI inh: -2; Pf apPOL inh: 80*

How did Cc1nn(C(=O)CCN2C(=O)c3ccccc3C2=O)c(C)c1Br do in these assays?
mHTT-CaM PPI inh: -3; Pf apPOL inh: 71*

What do the screens show for `COc1ccc(CNC(=O)Cn2nc3c(c2NC(=O)Cc2cccs2)CSC3)cc1`?
mHTT-CaM PPI inh: 66*; Pf apPOL inh: 42

Results for O=C(Nc1c(F)cc(Br)cc1F)c1c(F)cccc1F ?
mHTT-CaM PPI inh: -3; Pf apPOL inh: -7

What do the screens show for `Cc1cc(-c2nnc(NC(=O)C3CCCN(S(=O)(=O)c4cccs4)C3)o2)nn1C` (stereo not drawn)?
mHTT-CaM PPI inh: 51*; Pf apPOL inh: -8

What do the screens show for `CCOc1ccc(/C=C2\N=C(c3ccc([N+](=O)[O-])cc3)OC2=O)cc1`?
mHTT-CaM PPI inh: 2; Pf apPOL inh: 1

What do the screens show for `CCn1ncc(Cn2cc(NS(=O)(=O)c3c(C)nn(C(F)F)c3C)cn2)c1C`?
mHTT-CaM PPI inh: 2

How did Cc1ccnc(NC(c2ccccc2C)c2ccc3cccnc3c2O)c1 (stereo not drawn) do in these assays?
mHTT-CaM PPI inh: 99*; Pf apPOL inh: -11

How did O=C(Nc1nnc(-c2ccno2)o1)c1cccs1 do in these assays?
mHTT-CaM PPI inh: 82*; Pf apPOL inh: 30

How did CCN(c1cccc(C)c1)C(C(=O)Nc1ccc(OC)cc1)c1cc2c(cc1[N+](=O)[O-])OCO2 (stereo not drawn) do in these assays?
mHTT-CaM PPI inh: 24; Pf apPOL inh: -6

Results for Cc1ccnc(NC(=O)c2ccc(-c3nc(-c4ccccc4)no3)cc2)c1 ?
mHTT-CaM PPI inh: -5; Pf apPOL inh: -3

Results for Cc1[nH][nH]c(=O)c1C(c1ccc(OCc2ccc(Br)cc2)cc1)c1c(C)[nH][nH]c1=O ?
mHTT-CaM PPI inh: 52*; Pf apPOL inh: 2

How did COc1nccnc1N1CCC(N(C)S(C)(=O)=O)C1 (stereo not drawn) do in these assays?
mHTT-CaM PPI inh: 4; Pf apPOL inh: 2

How did Cc1nc(-c2ccncc2)nc2c1CCC(=O)N2CCC1=CCCCC1 do in these assays?
mHTT-CaM PPI inh: 13; Pf apPOL inh: 6

How did COc1cc(C2C(C#N)=C(N)Oc3c2c(C)nn3-c2cccc(Cl)c2)cc(OC)c1O (stereo not drawn) do in these assays?
mHTT-CaM PPI inh: 64*; Pf apPOL inh: -2

Results for Cc1cc(C)cc(NCc2cc3c(cc2[N+](=O)[O-])OCO3)c1 ?
mHTT-CaM PPI inh: 68*; Pf apPOL inh: -6

How did COc1ccc(C(C[N+](=O)[O-])c2c[nH]c3ccccc23)cc1 (stereo not drawn) do in these assays?
mHTT-CaM PPI inh: 36; Pf apPOL inh: -2

What do the screens show for `COc1ccc(-c2csc(Nc3ccc(N)cc3)n2)cc1`?
mHTT-CaM PPI inh: 88*; Pf apPOL inh: -2

Results for CC(C)(C)[C@H]1CCC(=O)N([C@H](CSc2ccccc2)Cc2ccccc2)CC1 ?
mHTT-CaM PPI inh: 6; Pf apPOL inh: -6

Results for CCC(C)c1ccc(NC(=O)c2cc(OC)c(OC)cc2[N+](=O)[O-])cc1 (stereo not drawn) ?
mHTT-CaM PPI inh: 31; Pf apPOL inh: 4

Results for COc1ccc(C2=C/C(=C\c3ccccc3OC)C(=O)O2)cc1 ?
mHTT-CaM PPI inh: -11; Pf apPOL inh: 4

How did COc1cc(C(=O)Nc2ccc3c(c2)ncn3-c2ccc(C)cc2)cc(OC)c1OC do in these assays?
mHTT-CaM PPI inh: 53*; Pf apPOL inh: -3

How did CCCCCCCCCCCCCCOC(=O)C(C)O (stereo not drawn) do in these assays?
Pf apPOL inh: -8

Results for CC1CCCN(C(=O)c2cc3c(n2C)CCN(Cc2ccc(F)cc2)C3)C1 (stereo not drawn) ?
mHTT-CaM PPI inh: 58*; Pf apPOL inh: -6

How did CCOc1ccccc1Oc1c(C)oc2cc(OCC(=O)OC(C)(C)C)ccc2c1=O do in these assays?
mHTT-CaM PPI inh: -4; Pf apPOL inh: -4

How did O=C(Nc1ccc2c(c1)OCO2)c1ccc(Br)cc1 do in these assays?
mHTT-CaM PPI inh: 0; Pf apPOL inh: -1

What do the screens show for `c1ccc(-c2ccc3ccccc3n2)nc1`?
mHTT-CaM PPI inh: -1

Results for CCCCC[C@H]1CN(CCc2ccccc2)C(=O)[C@@H]1CC(=O)NCc1ccc(OC)cc1 ?
mHTT-CaM PPI inh: 75*; Pf apPOL inh: -5

What do the screens show for `COc1ccc(/C=C2/C(=O)N(c3cccc(Cl)c3)N=C2C)cc1[N+](=O)[O-]`?
mHTT-CaM PPI inh: 18; Pf apPOL inh: 0

How did O=C(Nc1ccc(Cl)cc1)C1CC(=O)N(CCc2c[nH]c3ccc(F)cc23)C1 (stereo not drawn) do in these assays?
mHTT-CaM PPI inh: 20; Pf apPOL inh: 3

How did Cc1ccc(C)n1-c1ccc(C(=O)NN)c(Cl)c1 do in these assays?
mHTT-CaM PPI inh: 31; Pf apPOL inh: 2

What do the screens show for `CCN1CCC2(CC1)N=C(c1cc(Cl)ccc1O)CC(c1ccc(OC)cc1)N2` (stereo not drawn)?
mHTT-CaM PPI inh: 100*; Pf apPOL inh: -3

Results for CC(C)n1c(CC2CCN(C(=O)c3cc(-c4cccs4)[nH]n3)C2)nc2cccnc21 (stereo not drawn) ?
mHTT-CaM PPI inh: 19; Pf apPOL inh: -3

How did O=C(Cc1c[nH]c2ccccc12)N(CC1CCCO1)C1(C(=O)NC2CCCCC2)CCCCC1 (stereo not drawn) do in these assays?
mHTT-CaM PPI inh: 87*; Pf apPOL inh: -1

Results for COc1cc(OC)c(OC)cc1CN1CCc2nc(N3CCN(C)CC3)ncc2C1 ?
mHTT-CaM PPI inh: 27; Pf apPOL inh: -3

What do the screens show for `O=C1NN(c2ccc(Cl)c(Cl)c2)C(=O)/C1=C/c1ccc(-c2cccc(C(=O)O)c2)o1`?
mHTT-CaM PPI inh: 17; Pf apPOL inh: -4

What do the screens show for `Fc1ccccc1C1C2=C(Nc3ncnn31)c1cc(Cl)ccc1OC2c1ccncc1` (stereo not drawn)?
mHTT-CaM PPI inh: 21; Pf apPOL inh: 1

How did CC(C(=O)NCC1CCCO1)N(c1ccc(Oc2ccccc2)cc1)S(C)(=O)=O (stereo not drawn) do in these assays?
mHTT-CaM PPI inh: 8; Pf apPOL inh: -2

What do the screens show for `CC1(C)CC(=O)C2=C(C1)N=C1c3ccccc3C(=O)C1C2c1ccc([N+](=O)[O-])cc1` (stereo not drawn)?
mHTT-CaM PPI inh: 35; Pf apPOL inh: -3

What do the screens show for `O=C1CC(NCCc2ccccc2F)C(=O)N1c1ccc(Cl)cc1` (stereo not drawn)?
mHTT-CaM PPI inh: -1; Pf apPOL inh: 0

What do the screens show for `O=C(c1ccccc1)c1ccc2nc(-c3ccc4ccccc4n3)[nH]c2c1`?
mHTT-CaM PPI inh: 10; Pf apPOL inh: -6

How did N#CC1=C(N)Oc2n[nH]c(-c3ccc(Cl)c(Cl)c3)c2C1c1cccc(O)c1 (stereo not drawn) do in these assays?
mHTT-CaM PPI inh: 100*; Pf apPOL inh: 0

What do the screens show for `COCCN=C1Nc2ccccc2NC12CCCN(C(=O)Nc1ccc(F)cc1F)C2` (stereo not drawn)?
mHTT-CaM PPI inh: 100*; Pf apPOL inh: -5

How did CCc1ccc(CNC(=O)C2CCN(c3cc(=O)n(C)c(=O)n3CC)CC2)cc1 do in these assays?
mHTT-CaM PPI inh: 41; Pf apPOL inh: -4

Results for O=C(Nc1c2c(nn1-c1ccc([N+](=O)[O-])cc1)CSC2)c1ccc([N+](=O)[O-])cc1 ?
mHTT-CaM PPI inh: 5; Pf apPOL inh: -3

How did CCCCN(CCCC)S(=O)(=O)c1ccc(C(=O)Nc2nc(-c3ccccn3)cs2)cc1 do in these assays?
mHTT-CaM PPI inh: 41; Pf apPOL inh: -5

Results for O=c1c([N+](=O)[O-])c(O)nc2ccccn12 ?
mHTT-CaM PPI inh: -6; Pf apPOL inh: 0

Assay outcomes: PubChem BioAssay, University of Kansas High Throughput Screening Laboratory
